Source: PubChem (National Center for Advancing Translational Sciences (NCATS))
Compounds with a hit are over-represented: about 1.2% of the library has one in this group of screens.
Pin1 inhibitor = inhibitors of human Pin1. Pin1 FP peptide displacement, HiFluor488, 10 min. Q13526. Potency, µM (top dose mostly 115 µM), for the others: top-dose activity, negative = inhibition, most hits filed as inhibitors. 390,000 compounds, 0.009% hits; active = well fitted inhibition curve with a large enough effect in the polarisation, with a control signal flat, not every such curve was filed as active; inconclusive = small, poorly fitted or top-dose-only effect, or effect the other way, or a change in a side signal; inactive = no such curve, though single readings can be large or run the other way; the % refers to the polarisation; also: potency is read from the fitted curve at half-maximal effect
RGS12 GoLoco inh = blocks human Gai1 binding to RGS12 GoLoco peptide, red readout | P63096 | Gai1:RGS12 GoLoco peptide FP, rhodamine, 10 min | Potency, µM (titrated, usually from 61.6 µM), for inactives: top-dose activity, negative = inhibition, hits mostly inhibitors | 230,000 compounds, 0.44% hits; active = well fitted inhibition curve with a large enough effect, not every such curve was filed as active; inactive = no such curve, though single readings can be large or run the other way; also: potency is read from the fitted curve at half-maximal effect; nearly all actives have a fitted effect of over 30% in size
KAT2A inh = blocks human GCN5L2 histone acetyltransferase. Q92830. GCN5L2 HAT assay, ThioGlo1 CoA-SH fluorescence. Potency, µM (top dose mostly 58.9 µM), without a hit: top-dose activity change, negative = inhibition, hits mostly inhibitors. 390,000 compounds, 0.21% hits. AID 504327; also: potency is read from the fitted curve at half-maximal effect
Target sequence (Q92830 whole entry, looked up): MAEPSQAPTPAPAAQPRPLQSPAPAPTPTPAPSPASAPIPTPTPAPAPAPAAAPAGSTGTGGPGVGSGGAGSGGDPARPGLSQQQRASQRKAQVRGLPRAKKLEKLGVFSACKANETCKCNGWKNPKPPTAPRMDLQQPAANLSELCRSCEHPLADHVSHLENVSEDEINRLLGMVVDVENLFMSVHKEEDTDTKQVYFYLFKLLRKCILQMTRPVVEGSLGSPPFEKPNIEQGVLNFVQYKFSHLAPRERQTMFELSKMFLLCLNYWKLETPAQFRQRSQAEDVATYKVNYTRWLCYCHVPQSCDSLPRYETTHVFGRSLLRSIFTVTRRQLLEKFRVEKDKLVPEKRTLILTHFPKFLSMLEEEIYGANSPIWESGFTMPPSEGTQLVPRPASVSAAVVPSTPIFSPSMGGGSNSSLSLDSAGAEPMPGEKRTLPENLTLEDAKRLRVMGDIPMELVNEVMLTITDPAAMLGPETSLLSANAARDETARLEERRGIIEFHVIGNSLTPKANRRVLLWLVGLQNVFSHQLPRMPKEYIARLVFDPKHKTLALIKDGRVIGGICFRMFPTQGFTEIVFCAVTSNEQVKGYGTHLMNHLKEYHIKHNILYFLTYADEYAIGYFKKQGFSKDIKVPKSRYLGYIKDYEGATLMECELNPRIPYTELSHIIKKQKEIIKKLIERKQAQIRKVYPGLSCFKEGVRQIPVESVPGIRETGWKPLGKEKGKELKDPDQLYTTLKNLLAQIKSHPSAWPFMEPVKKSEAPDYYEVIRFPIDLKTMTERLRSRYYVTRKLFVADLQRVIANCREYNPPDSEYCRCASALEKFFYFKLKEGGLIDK
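Enzyme at 20nM final was mixed with library compounds for 15 min at room temperature. Peptide H3(1-25) at 75uM, acetyl-CoA at 70uM and ThioGlo1 at 50uM were then added. Plates were read immediately and after 20 min (Ex340nm/Em540nm).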
PI4K2A inh = PI4K2A (human) kinase inhibition; Q9BTU6; purified PI4K2A, ADP-Glo luminescence, 1 h; stronger effect = lower value; activity change, negative = inhibition, % at 76.9 µM; 420,000 compounds, 0.13% hits; in the data active = activity change below about -50%; inconclusive = mostly about -30% to -49%;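 also: -100% = wells without enzyme as full effect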
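In this quantitative HTS, ADP production by PI4K2A was quantified luminescently after 1 h at ambient temperature; 100 microM adenosine served as plate-quality control.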
PI5P4K alpha inh = inhibitors of human PI5P4K alpha; P48426; PI5P4Kalpha enzyme, ADP-Glo luminescence, 60 min; stronger effect = lower value; max response, %; 330,000 compounds, 1.2% hits; AID 652105; active = max response of -50% or lower; inconclusive = between -30% and -50%; inactive = -30% or higher; also: value at the top dose of about 77 µM
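Reactions run in 0.038 M HEPES pH 7.4, 0.28 mM EGTA, 0.1% CHAPS and 5% DMSO, with PI5P4Kalpha, substrate, compound and 5 microM ATP final, one hour at room temperature. Readout is ADP-Glo luminescence.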
Tb PGK inh = T. brucei PGK inhibition. PGK/GAPDH coupled, Kinase-Glo luminescence, 60 min. Potency, µM (doses to about 57.5 µM), without a hit: top-dose activity change, negative = inhibition, actives largely listed as inhibitors. 380,000 compounds, 0.043% hits; also: potency is read from the fitted curve at half-maximal effect; nearly all actives have a fitted effect of over 60% in size
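Recombinant glycosomal PGK reaction used 1,3-bisphosphoglycerate generated in-well by GAPDH (100nM final) in 100mM TEA pH 7.6, 5mM MgCl2, 0.01% Tween-20. After 60 minutes at room temperature, ATP was read by Kinase-Glo Plus luminescence end-point.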
ADP-Glo interf = ADP-Glo luciferase interference, PI5P4K counter-screen; shares compounds with PI5P4K alpha inh; ADP-Glo detection counter-screen, luciferase luminescence, no enzyme; Potency, µM (top dose mostly 76.9 µM), for inactives: at the top dose activity change, negative = inhibition, hits mostly inhibitors; 1,100 tested, under 10 active; AID 743285
An asterisk follows results filed as active; i = inactive; ? = inconclusive; . = not tested or not shown; [ ] = another dose, or the depositor's remark. Unless noted, calls follow the shape of the dose curve; as a rule, active = well fitted curve in the direction sought with a large enough effect; inconclusive = small, poorly fitted or top-dose-only effect, or another doubt; inactive = no such curve, though single readings can be large; an effect the other way counts as inactive or inconclusive. Unless noted, % is scaled to controls: 0 for no effect and ±100 for the full control effect.

SMILES	Pin1 inhibitor	RGS12 GoLoco inh	KAT2A inh	PI4K2A inh	PI5P4K alpha inh	Tb PGK inh	ADP-Glo interf
O=C(NCc1ccc(F)cc1)C1CCN(c2cnccn2)CC1	6%	-7%	-4%	0	-53*	-5%	1%
CCn1c(SCc2nc3sc(C(=O)O)c(C)c3c(=O)[nH]2)nc2ccccc21	?	76%	-3%	-6	-64*	20µM*	1%
CCOC(=O)c1ccc(NC(=O)C(CC)(CC)C(=O)OCC)cc1	-8%	-2%	-9%	-1	.	-4%	.
COC(=O)[C@]12CCCCC=C1N(Cc1cccc3ccccc13)C(=O)[C@H](CC(=O)NCc1ccc(C)o1)C2	.	.	.	-2	-52*	.	2%
CCOc1cc(CNC(=O)c2ccc(NC(=O)c3nsc4ccccc34)cc2)ccc1OC	15%	.	-6%	2	.	-10%	.
Cc1sccc1C1C(C#N)=C(N)SC(N)=C1C#N	.	54%	-13%	.	.	.	.
CCN1CCN(Cc2ccc(NC(=O)c3ccc(C)c(NC(=O)c4csc(-c5ccncc5)n4)c3)cc2C(F)(F)F)CC1	9%	-1%	-18%	-1	-65*	-10%	4%
Cc1c(OC(C)C(=O)NCCCN2CCCC2=O)ccc2c3c(c(=O)oc12)CCCC3 (stereo unspecified)	-3%	.	-2%	1	2	i	.
CCC(=O)OC1(C)C(=O)C2=COC(c3ccc(OC)cc3)=CC2=C(Br)C1=O (stereo unspecified)	?	-2%	-3%	?	-72*	20µM*	-6%
COCCN(CC(=O)NCC1CCCO1)C(=O)CCC(=O)Nc1ccccn1 (stereo unspecified)	-2%	-2%	-7%	-8	-51*	-1%	1%
COc1ccc(C(C)(C)C)cc1NC(=O)C1CC(=O)N(C2CCCC2)C1 (stereo unspecified)	1%	.	2%	2	2	8%	.
COc1cc(NS(=O)(=O)c2ccc(NC(=O)COc3ccc(C)cc3)cc2)nc(OC)n1	1%	3%	1%	4	.	-4%	.
NC1=NC(=O)C(=Cc2ccccc2)S1	2%	.	.	-9	15	0%	.
COc1ccccc1-c1n[nH]c(=S)n1Cc1ccccc1	-4%	.	-9%	0	-10	-3%	.
O=C(CCC(=O)N1CCN(c2ccccn2)CC1)c1ccc(Cl)s1	20%	.	?	0	-55*	-1%	-3%
COc1cc(C(=O)Nc2scc(-c3ccc(Br)cc3)c2C(=O)O)cc(OC)c1OC	-19%	.	28%	-3	-98*	i	2%
COc1ccc(CCNC(=O)Nc2ccc3c(c2)c(=O)n(C)n3Cc2ccc(Cl)cc2)cc1OC	.	.	.	-1	-14	.	.
CC(=O)Nc1cc(-c2ccc(CO)cc2)cn2c(-c3ccc(F)c(Cl)c3)cnc12	.	.	.	-3	-54*	.	1%
CCCN(C(=O)c1cccc(-n2cccc2)c1)c1c(N)n(Cc2ccccc2)c(=O)[nH]c1=O	-9%	.	-24%	-16	-88*	?	-8%
O=C(CSc1ccccc1)Nc1nnc(COc2ccc(Cl)cc2)s1	10%	7%	?	-5	-53*	i	-7%
O=C(c1ccc(=O)oc1)N1CCCc2ccccc21	?	90%	?	-24	-57*	?	0%
O=C(CSc1nc2c(cnn2-c2cccc(Cl)c2)c(=O)[nH]1)NCC1CCCO1 (stereo unspecified)	2%	.	-7%	-2	.	1%	-6%
CCN(CC)CCCCCC(=O)Nc1ccccc1C(=O)Nc1ccccc1	4%	.	-1%	0	-19	-7%	-4%
COc1ccc(N(C(=O)c2ccccc2)S(=O)(=O)c2cccs2)cc1	9%	5%	-12%	2	-60*	i	4%
CN1C(=CC=C2C=C(I)C(=O)C(I)=C2)C(C)(C)c2ccccc21	199%	i	-10%	-9	-27	?	.
